Screening results (PubChem BioAssay)
HPGD inh – inhibitors of human 15-hydroxyprostaglandin dehydrogenase (HPGD); P15428; purified HPGD, NADH fluorescence kinetic, PGE2 substrate; Potency, µM, hits mostly inhibitors; 150,000 tested, 4.3% active; AID 894; active means well fitted inhibition curve with a large enough effect, not every such curve was filed as active; inconclusive means small, poorly fitted or top-dose-only effect, or another doubt; inactive means no such curve, though single readings can be large or run the other way
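NADH formation kinetics: reaction with 30 uM PGE2 and 1 mM NAD+ (final), 20 nM enzyme, Tris-HCl pH 8 with Tween 20, after 15 min compound preincubation at room temperature. Fluorescence change, last versus first of five reads.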
ALDH1A1 block – inhibitors of human aldehyde dehydrogenase 1A1; Purified ALDH1A1, NADH fluorescence, propionaldehyde substrate; AID 1030; 220,000 tested, 7.3% active; P00352; Potency, µM (top dose mostly 75.3 µM), actives largely listed as inhibitors; active means well fitted inhibition curve with a large enough effect, not every such curve was filed as active; inconclusive means small, poorly fitted or top-dose-only effect, or another doubt; inactive means no such curve, though single readings can be large or run the other way
Target sequence (P00352 whole entry, looked up): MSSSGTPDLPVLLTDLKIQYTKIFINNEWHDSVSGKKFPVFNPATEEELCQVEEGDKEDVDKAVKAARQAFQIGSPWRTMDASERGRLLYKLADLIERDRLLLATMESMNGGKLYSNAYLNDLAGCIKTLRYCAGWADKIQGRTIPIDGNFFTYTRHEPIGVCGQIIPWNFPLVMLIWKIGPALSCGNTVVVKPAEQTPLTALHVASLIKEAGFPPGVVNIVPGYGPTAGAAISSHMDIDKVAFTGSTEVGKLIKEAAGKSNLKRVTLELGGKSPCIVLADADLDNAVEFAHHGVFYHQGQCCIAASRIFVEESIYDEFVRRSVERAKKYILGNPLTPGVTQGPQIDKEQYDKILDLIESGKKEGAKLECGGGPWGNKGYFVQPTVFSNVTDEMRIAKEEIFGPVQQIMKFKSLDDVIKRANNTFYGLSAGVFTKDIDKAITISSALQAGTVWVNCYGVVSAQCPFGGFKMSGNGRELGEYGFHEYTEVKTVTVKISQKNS
LMNA splice mod – LMNA splicing modulation | HeLa LMNA splicing GFP/RFP minigene ratio, 48 h | Potency, µM (highest dose often 46.1 µM), hits mostly inhibitors | 200,000 tested, 0.01% active | AID 1487; active means well fitted inhibition curve with a large enough effect in the signal ratio, with a control signal flat, not every such curve was filed as active; inconclusive means small, poorly fitted or top-dose-only effect, or effect the other way, or a change in a side signal; the % refers to the signal ratio
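Read-out is the ratio of GFP to DsRed2 object intensity, acquired by 488 nm laser-scanning cytometry on HeLa lamin A-EGFP minigene reporter cells. Compound incubation 48 hrs at 37 °C in Opti-MEM with 2% FBS; DMSO 0.5% final.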
KinaseGlo FLuc – Kinase-Glo luciferase inhibition (counter-screen); Q27757; Kinase-Glo luciferase, ATP luminescence, 8 min; Potency, µM (highest dose often 38.3 µM), actives largely listed as inhibitors; 200,000 tested, 0.28% active; further: nearly all actives have a fitted effect of over 60% in size
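Luminescence was the read-out, taken after 8-minute incubation at ambient temperature. Luciferase turned over luciferin with 10 uM ATP in imidazole pH 7.2 buffer containing KCl, MgCl2, Tween 20 and BSA.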
IMPase Li inh – IMPase inhibition in cells with lithium potentiation; Potency, µM (doses to about 59.4 µM), usual class: inhibitors; 210,000 tested, 0.35% active; CHO-M1 cells, IP1 TR-FRET (IP-One), carbachol + lithium;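 further: IP1 builds up when IMPase is blocked and the TR-FRET signal falls; nearly all actives have a fitted effect of over 50% in size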
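Lithium-sensitised IP1 accumulation assay; M1-expressing CHO cells treated 30 min at 37C with compound. Competitive antibody detection by time-resolved FRET followed a 10 min room-temperature lysis step.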
Numbers stand for hits; - = inactive; ? = inconclusive; . = no result given; [ ] = remark or other dose. Sampled rows, rich in hits. Any-hit rate of the full collection: about 9%. Unless noted, the call rests on the fitted dose curve; in most records, active means well fitted curve in the direction sought with a large enough effect; inconclusive means small, poorly fitted or top-dose-only effect, or another doubt; inactive means no such curve, though single readings can be large; an effect the other way counts as inactive or inconclusive.

SMILES	HPGD inh	ALDH1A1 block	LMNA splice mod	KinaseGlo FLuc	IMPase Li inh
Cc1ccc(C(=O)c2ccc([N+](=O)[O-])cc2)cc1	-	-	-	-	-
O=C(CSc1ncccc1-c1nc2ccccc2[nH]1)N1CCN(c2ccccc2F)CC1	?	?	?	-	10µM
COC1=CC(=O)C(O)=C/C1=C\C=C\c1ccccc1	11.2µM	12.6µM	?	-	-
CCCCC(=O)N1CCCC(c2nc3c(nnn3Cc3cc(C)ccc3C)c(=O)[nH]2)C1 (stereo not drawn)	2.2µM	?	-	-	-
CN1CCN(C(=S)NC(=O)c2ccco2)CC1	.	-	.	-	-
O=C(O)c1ccc(NCCC2=CCCCC2)c([N+](=O)[O-])c1	.	?	.	-	-
O=C(COC(=O)c1nc(Cl)ccc1Cl)c1ccc(Cl)s1	-	?	-	-	-
Cc1ccc(C)c(CSc2nnc(-c3ccccn3)n2N)c1	15.8µM	10µM	-	-	-
COc1cccc(NC(=O)CSc2nnc(Cc3cccn3C)n2-c2ccc(F)cc2)c1	-	14µM	-	-	-
Cn1c(=O)c(Nc2ccc(O)cc2)c2c3c(cccc31)C(=O)c1ccccc1-2	25µM	-	-	-	-
CCCc1[nH]n(-c2nc3ccccc3s2)c(=O)c1C=NCC1CCCO1 (stereo not drawn)	-	25.1µM	-	-	-
OC1c2ccccc2-c2nc3ccccc3cc21 (stereo not drawn)	-	?	.	?	-
Cc1ccccc1NC(=S)NCc1ccc2[nH]c3c(c2c1)CCCC3	20µM	?	?	-	-
CCOc1ccccc1C(C(=O)NC1CCCC1)N(Cc1ccco1)C(=O)CNC(=O)c1ccco1 (stereo not drawn)	-	1.8µM	-	-	-
O=C(CSCc1ccc(Cl)cc1)NCc1ccc2c(c1)OCO2	-	-	-	-	-
CCOC(=O)N1CCN(C(=O)c2ccc3c(=O)n(Cc4ccc(Cl)cc4)c(=S)[nH]c3c2)CC1	-	10µM	?	-	-
Cc1c(Cl)cccc1NS(=O)(=O)c1ccc2c(c1)C1C=CCC1C(c1ccc(C(=O)O)cc1)N2 (stereo not drawn)	.	13µM	.	.	-
COc1ccccc1Oc1nnnn1-c1ccc(C(N)=O)cc1	-	13µM	-	-	-
COc1c(O)ccc2c1CN1CCc3cc4c(cc3[C@@H]1C2)OCO4	-	-[13.5 µM]	.	-[7.66 µM]	-
CC#CCN1c2ccccc2[C@]23C[C@@H](C(=O)OC)N(S(=O)(=O)c4cccs4)C2=NC(C(=O)OC)=C(C(=O)OC)[C@H]13	-	-[13.5 µM]	-[9.22 µM]	-[7.66 µM]	-
O=C(C[n+]1cn(C(F)F)c2ccccc21)c1ccc(OC(F)F)cc1	.	9.5µM	?	-	-
Nc1ccc(C#Cc2ccccc2)cc1	-	-	-	-	-
Cc1ccc(NC(=O)Nc2ccccc2C(N)=O)cc1	.	-	.	.	.
O=C1OC(/C=C/c2ccc(Cl)cc2)=NC/1=C/c1ccco1	-	2µM	-	-	-
CC1(CC(=O)Nc2ccccc2)NC(=S)N(c2ccccc2)N1 (stereo not drawn)	.	11µM	-	-	-
SMILES	HPGD inh	ALDH1A1 block	LMNA splice mod	KinaseGlo FLuc	IMPase Li inh
CC1(C)C[C@](C)(C(=O)c2ccccc2)C=C1c1ccccc1	-	-	.	-	-
COC(=O)c1cc(NC(=O)Cc2cc(OC)c(OC)c(OC)c2)cc(C(=O)OC)c1	.	-	-	-	-
COC(=O)C(Cc1ccccc1)NC(=S)NC(=O)c1ccccc1 (stereo not drawn)	.	8.9µM	?	-	-
CCCc1[nH]nc2c1C(/C(C)=C/c1ccccc1)C(C#N)=C(N)O2 (stereo not drawn)	-	14.1µM	?	-	-
CCCCC(=O)Nc1sc2c(c1-c1nc3ccccc3s1)CCN(C(C)=O)C2	-	25µM	?	-	-
O=c1[nH]c2c(s1)C(c1ccc(O)cc1)C1C3CCC(C3)C1S2 (stereo not drawn)	?	11µM	-	-	-
Cc1occc1C(=O)N/N=C/C=C\c1ccccc1[N+](=O)[O-]	.	?	?	-	-
COc1cccc(CNC(=O)C(=O)NCC(c2cccs2)S(=O)(=O)c2cccs2)c1 (stereo not drawn)	.	.	-	.	.
N/C(=N\OC(=O)c1ccco1)c1ccccn1	.	-	.	12.6µM	-
CCN(CC)CCNC(CC(=O)Nc1ccc(Cl)cc1Cl)C(=O)O (stereo not drawn)	-	7.1µM	-	-	-
Cc1cc(C(=O)Nc2sc3c(c2C#N)CCC3)no1	-	?	-	-	-
CCc1ccc2nc(N3CCN(C(=O)c4ccccc4)CC3)sc2c1	.	.	-	.	.
CC(Oc1ccccc1)C(=O)Nc1ccccc1O (stereo not drawn)	7.08µM	-	-	-	-
CCOc1ccc(CN2CCN(Cc3nc(C(C)C)cs3)CC2CCO)cc1 (stereo not drawn)	.	-	.	-	-
CC(C)NC(=S)NNc1nc2ccccc2s1	.	0.56µM	-	-	-
CCCOc1ccc(N2C(=O)CC(N3CCN(CCN=CC4=C(O)CC(C)(C)CC4=O)CC3)C2=O)cc1 (stereo not drawn)	.	?	.	-	-
O=C(CSCc1cccc(Br)c1)N=Nc1c(O)[nH]c2ccccc12	-	7.9µM	-	-	-
N#Cc1cccc(NC(=O)N2CC[C@@]3(CCCN(C(=O)c4cccc(F)c4)C3)C2)c1	-	-	.	-	-
COc1ccc(C=O)cc1OC(=O)C1(C)Cc2ccccc2C(=O)O1 (stereo not drawn)	.	5µM	.	-	-
Cc1cccc(N2CC(O)=C(c3nc4ccccc4n3C)C2=N)c1	11.2µM	-	-	-	-
COc1ccc(-n2c(Cc3cccn3C)nnc2SCC(=O)Nc2ccccc2C)cc1	-	?	-	-	-
